# Results filed as inconclusive are left out. A call without a number means that no potency is given here. Values without a mark were called inactive. Calls of active or inactive are those of the source. Calls come from the whole dose curve; as a rule, active = well fitted inhibition curve with a large enough effect; inconclusive = small, poorly fitted or top-dose-only effect; inactive = flat fitted curve, though single readings scatter.
# Assay: P-glycoprotein substrates identified in KB-8-5-11 adenocarcinoma cell line, qHTS therapeutic library screen (AID 1346987); note: nearly all actives have a fitted effect of over 65% in size
# Settings: KB-8-5-11 (P-gp overexpressing) viability, CellTiter-Glo, 72 h; series mostly up to 44.5 µM
# Text: The ATP-binding cassette transporters P-glycoprotein (P-gp) is known to limit brain penetration of many chemotherapy drugs. […] As such, we developed a high-throughput screen (HTS) to identify substrates of P-gp from a series of chemical libraries including the National Center for Advancing Translational Sciences Pharmaceutical Collection NPC, 2,816 compounds), testing a total of 10,804 compounds, most of which have known mechanisms of action. We used the CellTiter-Glo viability assay to test library compounds against the parental KB-3-1 human cervical adenocarcinoma cell line and the colchicine-selected sub-line KB-8-5-11 that over-expresses P-gp. KB-8-5-11 cells were also tested in the presence of a P-gp inhibitor (tariquidar) to assess reversability of transporter-mediated resistance. Of the tested compounds, a total of 90 P-gp substrates were identified including 55 newly identified P-gp substrates. Substrates were confirmed using an orthogonal killing assay against HEK-293 cells transfected with P-gp. As exemplars, we confirmed that […] (cyclin-dependent kinase inhibitor); AT9283, (Janus kinase 2/3 inhibitor); ispinesib (kinesin spindle protein inhibitor); gedatolisib (PKI-587, phosphoinositide 3-kinase/mammalian target of rampamycin inhibitor); GSK-690693 (AKT inhibitor); and KW-2478 (heat shock protein 90 inhibitor) were substrates , and direct ATPase stimulation was assessed. ABCG2 was also found to confer high levels of resistance to AT9283, GSK-690693 and gedatolisib, while ispinesib, AT7519 and KW-2478 were weaker substrates.
# The HeLa derivative cell line, KB-3-1, and its colchicine-selected, P-gp-overexpressing subline, KB-8-5-11 were maintained in DMEM with 10% FCS and Pen/Strep with glutamine at 37 degree C in 5% CO2. For KB-8-5-11 cells, colchicine was added to the medium at a concentration of 100 ng/mL. HEK-293 cells transfected with empty vector (pcDNA) or vector containing human ABCB1 (MDR-19) or ABCG2 (R-5) have been described previously (Robey, Lin, Qiu, Chan & Bates, 2011) and were maintained in EMEM supplemented with 10% FCS, Pen/Strep and glutamine with 2 mg/ml G418 to select for the expression of the transporter. Cultures were confirmed to be free of mycoplasma infection using the MycoAlert Mycoplasma Detection Kit (Lonza, Walkersville, MD). For the screen, assay medium was identical to culture medium except for KB-8-5-11 where colchicine was excluded from the medium.
# All cell lines were plated into 1536-well plates at 500 cells/well in 5 uL media. Compounds were then pinned in dose-response using a 1536-head pin tool (Kalypsis, San Diego, CA) and plates were incubated at 37 degree C in 5% CO2 for an additional 72 h. CellTiter-Glo reagent (Promega) was dispensed into the wells, incubated for 5 min and luminescence was read on a ViewLux instrument (Perkin-Elmer). Cytotoxic compounds were defined as those that yielded a curve class of -1.1, -1.2, -2.1, -2.2, -2.3, or -2.4, a maximum response of >50% and an AC50 of < 10 uM. Cherry-picked hits from screening analysis were tested with both the KB pair of cell lines, and the pcDNA (empty vector control) and MDR-19 (P-gp overexpressing) pair were tested, in the absence and presence of tariquidar.
# Potency is the fitted concentration of half-maximal effect.
Structure (SMILES),Potency,"activity change, negative = cytotoxicity"
C#CC1(O)CC[C@H]2[C@@H]3CCC4=CCCC[C@@H]4[C@H]3CC[C@@]21C (stereo not given in full),inactive,–
C=C(Nc1ccc(OCC)cc1)Nc1ccc(OCC)cc1,inactive,–
CCCSc1ccc2nc(NC(=O)OC)[nH]c2c1,0.556 µM (active),–
CC(C(=O)O)c1ccc(C(=O)c2cccs2)cc1 (stereo not given),inactive,–
CC(C)Cc1ccc([C@H](C)C(=O)O)cc1,inactive,–
O=C(/C=C/c1ccccc1)NCCO,inactive,–
N=C(N)N,inactive,–
CC(C(=O)O)c1ccc(C(=O)c2ccccc2)s1 (stereo not given),inactive,–
COC(=O)C1=C(C)NC(C)=C(C(=O)OCC(C)=O)C1c1ccccc1[N+](=O)[O-] (stereo not given),7.31 µM (active),–
O=C(Nc1ccc2[nH]ncc2c1)C1CCC1,inactive,–
CC1(C)S[C@@H]2[C@H](NC(=O)[C@H](NC(=O)N3CCN(S(C)(=O)=O)C3=O)c3ccccc3)C(=O)N2[C@H]1C(=O)O,inactive,–
COc1cccc2c1C(=O)c1c(O)c3c(c(O)c1C2=O)C[C@@](O)(C(=O)CO)C[C@@H]3O[C@H]1C[C@H](N)[C@H](O[C@@H]2CCCCO2)[C@H](C)O1,inactive,–
CN1CC(=O)N/C1=N/C(=O)Nc1cccc(Cl)c1,inactive,–
CC(=O)O[C@H]1C[C@@]2(C)[C@@H](C[C@@H](O)[C@H]3[C@@]4(C)CC[C@@H](O)[C@@H](C)[C@@H]4CC[C@@]32C)/C1=C(\CCC=C(C)C)C(=O)O,inactive,–
CCCOC(=O)c1ccc(O)cc1,inactive,–
Nc1ccc([N+](=O)[O-])cc1O,inactive,–
NCCO,inactive,–
CO/N=C(\C(=O)N[C@@H]1C(=O)N2C(C(=O)O)=C(COC(C)=O)CS[C@H]12)c1csc(N)n1 (stereo in doubt),inactive,–
CC(=O)SCC(CC(=O)c1ccc(C)cc1)C(=O)O (stereo not given),inactive,–
N=c1ccn2c(n1)O[C@H]1[C@H](O)[C@@H](CO)O[C@H]12,inactive,–

Structure (SMILES),Potency,"activity change, negative = cytotoxicity"
COc1cc(NC(C)CCCN)c2ncccc2c1 (stereo not given),inactive,–
CCCCCC[C@@H](O)C/C=C\CCCCCCCC(=O)O,inactive,–
CCCCC[C@H](O)/C=C/[C@@H]1[C@@H](C/C=C\CCCC(=O)O)[C@@H](O)C[C@H]1O,inactive,–
S=c1[nH]c2ccccc2s1,inactive,–
O=C(Nc1ccc(C(=O)O)c(O)c1)c1ccccc1,inactive,–
O=C(Nc1ccc2c(c1)CCN(Cc1ncn[nH]1)C2)c1ccccc1-c1ccc(C(F)(F)F)cc1,inactive,–
CC[C@H]1OC(=O)[C@H](C)C(=O)[C@H](C)[C@@H](O[C@@H]2O[C@H](C)C[C@H](N(C)C)[C@H]2O)[C@](C)(OC)C[C@@H](C)C(=O)[C@H](C)[C@H]2N(CCCCn3cnc(-c4cccnc4)c3)C(=O)O[C@]12C,inactive,–
CCNc1nc2c(ncn2[C@H]2C[C@H](O)[C@@H](CO)O2)c(=O)[nH]1,inactive,–
COc1cc(/C=C/C(=O)N2CCN(CC(=O)N3CCCC3)CC2)cc(OC)c1OC,inactive,–
CCCCN(CC)c1nc(C)nc2c1c(C)cn2-c1c(C)cc(C)cc1C,inactive,–
O=C(O)CC1CC(c2ccccc2)=NO1 (stereo not given),inactive,–
CC(=O)c1ccc(OCC(=O)N2CCCCC2)cc1,inactive,–
Cc1c(Nc2ncccc2C(=O)O)cccc1C(F)(F)F,inactive,–
O=C(O)Cc1cccc(-c2cc(CCCCCCc3ccc(O[C@H]4O[C@H](CO)[C@@H](O)[C@H](O)[C@@H]4O)c(-c4cccc(CC(=O)O)c4)c3)ccc2O[C@H]2O[C@H](CO)[C@@H](O)[C@H](O)[C@@H]2O)c1,–,3.65% [at 0.354 µM]
CC1(C)[C@@H](O[C@H]2O[C@H](C(=O)O)[C@@H](O)[C@H](O)[C@H]2O[C@@H]2O[C@H](C(=O)O)[C@@H](O)[C@H](O)[C@H]2O)CC[C@]2(C)[C@H]3C(=O)C=C4[C@@H]5C[C@@](C)(C(=O)O)CC[C@]5(C)CC[C@@]4(C)[C@]3(C)CC[C@@H]12,inactive,–
CCCCCCCCCCCCCCCC(=O)OC(C)C,inactive,–
CCCCCCOc1ccccc1C(N)=O,18.4 µM (active),–
CCCCCCCCCCCC(=O)[O][Sn]([CH2]CCC)([CH2]CCC)[O]C(=O)CCCCCCCCCCC,inactive,–
Nc1ccc(C(=O)O)c(O)c1,inactive,–
COc1cc2c3cc1Oc1cc(ccc1O)C[C@@H]1c4c(cc(OC)c(O)c4Oc4ccc(cc4)C[C@@H]3N(C)CC2)CC[N+]1(C)C,inactive,–

# — PubChem BioAssay (NCATS)
